# A selection: hits, their analogues and other compounds. The true share with any hit is near 2%.
# NPSR antagonist: blocks cAMP signaling of the human neuropeptide S receptor; Q6W5P4; CHO-NPSR cells, cAMP TR-FRET, antagonist mode; Potency, µM (titrated, usually from 38.3 µM), without a hit: at the top dose activity change, negative = inhibition, hits mostly inhibitors; actives 1% (n = 220,000); further: potency means the concentration at half of the fitted maximal effect; on the % scale 0 is the no-effect control and ±100 the full control effect; nearly all actives have a fitted effect of over 50% in size
# PKM2 activator: increases activity of human pyruvate kinase M2; Potency, µM (series often up to 57.5 µM), for inactives: at the highest dose activation, most hits filed as activators; AID 1631; actives 0.34% (n = 260,000); purified PKM2, Kinase-Glo ATP luminescence, activation; response scale: 0% is enzyme alone, no compound; further: potency means the concentration at half of the fitted maximal effect; on the % scale 0 is the no-effect control and ±100 the full control effect; nearly all actives have a fitted effect of over 55% in size
# Target sequence (P14618 whole entry, looked up): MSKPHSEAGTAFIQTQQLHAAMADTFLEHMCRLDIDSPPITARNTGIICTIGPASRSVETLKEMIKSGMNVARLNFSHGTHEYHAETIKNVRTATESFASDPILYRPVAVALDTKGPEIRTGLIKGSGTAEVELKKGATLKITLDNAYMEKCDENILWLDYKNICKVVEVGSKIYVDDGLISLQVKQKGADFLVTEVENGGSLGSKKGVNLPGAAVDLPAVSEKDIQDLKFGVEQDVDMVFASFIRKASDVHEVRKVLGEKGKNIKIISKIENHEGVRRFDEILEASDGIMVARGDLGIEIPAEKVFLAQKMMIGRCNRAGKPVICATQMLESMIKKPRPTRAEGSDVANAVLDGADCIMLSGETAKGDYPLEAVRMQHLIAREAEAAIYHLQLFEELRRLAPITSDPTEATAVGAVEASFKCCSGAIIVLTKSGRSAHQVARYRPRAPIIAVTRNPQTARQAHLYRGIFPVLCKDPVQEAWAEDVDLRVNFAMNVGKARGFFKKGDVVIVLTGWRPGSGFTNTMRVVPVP
#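 ATP formation by purified human PK-M2, quantified via coupled luciferase luminescence after 1 h at room temperature with 0.1 mM ADP and 0.5 mM PEP final.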
# ClpP mod: qHTS Assay for Activators of ClpP; ATP-dependent Clp protease proteolytic subunit (Bacillus subtilis (strain 168)), P80244; purified B. subtilis ClpP, FRET peptide cleavage, 20 min; Potency, µM (top dose mostly 57.5 µM), inactives show at the highest dose activity change, negative = active; actives 1.9% (n = 340,000); active means well fitted falling curve with a large enough effect; inconclusive means small, poorly fitted or top-dose-only effect; inactive means no such curve, though single readings can be large or run the other way; further: potency means the concentration at half of the fitted maximal effect; the source files actives as falling curves though it sought activators and does not explain the sign; nearly all actives have a fitted effect of over 65% in size
#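 Purified B. subtilis ClpP, 10 microg/mL final in Tris/HCl pH8 with KCl, BSA, glycerol and Tween-20, cleaved an Abz/nitrotyrosine-quenched decapeptide. Fluorescence (ex 320, em 430) was read at 0 and 20 min at room temperature. Delta was normalized to 5.8 microM ADEP and DMSO/no-enzyme controls.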
# IL2 activator: activators of IL-2; IL-2 activation reporter assay, cell-based qHTS; stimulated with anti-CD3/CD4/CD28 beads; in transgenic mouse T cells; actives 0.065% (n = 360,000); activation, % (series mostly up to about 46 µM); in the data active means activation above about 50%; inconclusive means mostly about 30% to 49%; further: 0% is about no effect
#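 Readout: EGFP and DsRed signals by fluorescent plate cytometry. Unstimulated transgenic mouse T cells received compound 60 min before antibody-bead stimulation, then incubated 18 h at 37 degrees C.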
# An asterisk follows results filed as active; ? = inconclusive; nt = no result shown; ! = not confirmed by another sample; [ ] = another dose, or the depositor's remark. Unless noted, the call rests on the fitted dose curve; in most records, active means well fitted curve in the direction sought with a large enough effect; inconclusive means small, poorly fitted or top-dose-only effect, or another doubt; inactive means no such curve, though single readings can be large; an effect the other way counts as inactive or inconclusive.
SMILES,NPSR antagonist,PKM2 activator,ClpP mod,IL2 activator
CC(=O)Nc1c(C)nn(-c2ccccc2)c1N1CCC(C(=O)Nc2cc(F)ccc2F)CC1,nt,nt,-1%,nt
Cc1ccc(/C=C2\SC(=S)N(CCC(=O)NNS(=O)(=O)c3ccc(C)cc3)C2=O)cc1,-4%[46.1 µM],2%,0%,8
O=S1(=O)NC2CCCCCN2c2ccc(F)cc21 (stereo not drawn),-5%[46.1 µM],17%,28µM*,1
CCOC(=O)c1oc2cc(O)cc(C)c2c1C,nt,nt,13µM*,0
COc1ccc2[nH]c(=O)c(CN(CC3CCCO3)C(=O)Nc3ccc(F)cc3)cc2c1 (stereo not drawn),?,-3%,16µM*,-4
O=C(NCc1ccccc1Cl)c1cnc(N2CCCCC2)c2ccccc12,nt,nt,32µM*,nt
CCc1ccccc1Nc1ncnc2c1cnn2-c1ccc(Cl)cc1,nt,nt,32µM*,nt
CC(C)(C)OC(=O)NN=C(c1ccc(O)cc1)c1ccc(O)cc1,nt,-4%,1%,-2
O=C(COc1ccccc1)Nc1ccc(-c2nnc(-c3ccco3)o2)cc1,-4%[46.1 µM],7%,20µM*,0
Cc1onc(-c2c(F)cccc2Cl)c1C(=O)Nc1cccc(Cn2cccn2)c1,-10%[46.1 µM],0%,0%,-1
CC(C)CNC(=O)NC(=O)COC(=O)c1cc(F)cc(F)c1,1%,-1%,3%,-1
O=C1c2ccccc2C(O)(c2ccccc2)N1CCc1ccccc1 (stereo not drawn),nt,0%,2%,1
CNc1oc(-c2ccccc2F)nc1S(=O)(=O)c1ccc(C)cc1,nt,0%,10µM*,-1
CC[n+]1ccc(/C=C/c2c[nH]c3ccccc23)cc1,nt,-19%,-1%,211*
C/C(=N\Nc1cccc(C(=O)O)c1)c1cc2ccccc2o1,-14%,-3%,nt,2
COc1cccc(NC(=O)Nc2cccn(Cc3ccc(C)cc3)c2=O)c1,39%,0%,3%,-1
Cc1cc(C)c2nc(-c3ccccn3)cc(C(=O)Nc3ccc(S(=O)(=O)Nc4cc(C)on4)cc3)c2c1,10µM*,-3%,?,-1
CC(Sc1nnnn1-c1ccc(Cl)cc1)C(=O)NCC(=O)Nc1ccc(F)c(F)c1F (stereo not drawn),-22%,-3%,25µM*,2
CN1C(=O)c2ccc(C(=O)NCc3ccccn3)cc2C1=O,nt,-2%,-1%,-4
CCN(CC)S(=O)(=O)c1ccc(OC)c(NC(=O)C(C)Oc2ccc3c(C)cc(=O)oc3c2)c1 (stereo not drawn),5%,3%,25µM*,0
O=C(Nc1cccc(-c2nc3ccccc3s2)c1)c1cc(=O)c2ccccc2o1,6%,-4%,2%,1
COc1ccc(-c2nc(C#N)c(NCc3ccccc3Cl)o2)cc1OC,-10%[46.1 µM],2%,?,-3
Cc1cccc(NC(=S)NCCc2ccccc2)c1C,nt,-3%,0%,-1
O=C1CN(C(=O)COc2ccc(Cl)cc2)C(c2ccccc2)c2cc(Br)ccc2N1 (stereo not drawn),nt,nt,-1%,nt
N#Cc1c(NC(=O)CSc2nc(-c3ccccc3)cc(C(F)(F)F)n2)sc2c1CCC2,-33%,0%,25µM*,1
SMILES,NPSR antagonist,PKM2 activator,ClpP mod,IL2 activator
Cc1ccnc(-n2c(C)cc(/C=N/NC(=O)COc3cccc4cccnc34)c2C)c1,5%,3%,14µM*,-1
Cc1ccc(C)c(S(=O)(=O)N2CCN(C(=O)CN3C(=O)NC(C)(C)C3=O)CC2)c1,nt,nt,0%,1
COc1ccc(-c2cc(C(F)(F)F)nc(N3CCCCC3)n2)cc1OC,-11%[46.1 µM],0%,35µM*,0
CC(C)CC(=O)NC(=S)Nc1cccc2nsnc12,?,-3%,nt,0
COC(=O)Cn1c(=NC(=O)c2cccc(OC)c2)sc2cc(OC)ccc21,-26%,6%,25µM*,-2
Cc1cc[n+]2c3c(cccc13)CCC2,-11%[46.1 µM],-12%,25µM*,1
O=C(Nc1ccc2oc(-c3cccnc3)nc2c1)c1cccnc1,?,-1%,?,1
Cc1ccnc(NC(=O)c2cc(S(=O)(=O)N3CCCCC3)ccc2Cl)c1,-2%[46.1 µM],-3%,22µM*,-3
CCCCCNCC(=O)Nc1cccc(C(=O)Nc2cccc(C(F)(F)F)c2)c1,?,-11%,28µM*,-3
COc1ccc2[nH]c(=O)c(CN(C(C)=O)C3CCCCC3)cc2c1,-6%[46.1 µM],0%,32µM*,1
O=c1[nH]c(=O)n(Cc2ccccc2)c2nc(-c3ccco3)cc(C(F)(F)F)c12,?,2%,14µM*,1
COc1ccc(S(=O)(=O)N2CCOCC2)cc1NC(=O)Cc1ccsc1,nt,nt,20µM*,2
COc1ccc(-c2oc3ccccc3c(=O)c2OCC(=O)O)cc1,-28%,0%,nt,3
Cc1cc(C)n2cc(CSc3nnnn3-c3ccc(Cl)cc3)nc2n1,-2%[46.1 µM],16µM*,?,-4
Cc1ccc(C(=O)NCCc2ccccc2)cc1S(=O)(=O)N1CCOCC1,nt,nt,0%,0
CC(C)c1cc(=O)oc2c3c4c(cc12)CCCN4CCC3,-1%[46.1 µM],14%,28µM*,4
COc1ccc(NC(=O)Cc2ccsc2)cc1S(=O)(=O)N1CCCCC1,nt,nt,-2%,2
CCCCn1c(N)c(N(CCC(C)C)C(=O)c2ccccc2-n2cnnn2)c(=O)[nH]c1=O,nt,nt,28µM*,1
COc1ccc(-c2nc(CS(=O)CC(=O)NCCc3ccc(C)cc3)c(C)o2)cc1OC (stereo not drawn),nt,nt,4%,-3
COc1ccc(C2=C(C)C(=O)N(Cc3ccc(C(=O)NCc4ccc(C)cc4)cc3)S2(=O)=O)cc1,nt,nt,-16%,nt
CCN(CC)CCCNc1cc2n(c(=O)n1)CCc1cc(OC)c(OC)cc1-2,-5%[46.1 µM],-4%,25µM*,2
COC(CNC(=O)c1c[nH]c2ccc(S(=O)(=O)N3CCOCC3)cc2c1=O)OC,nt,1%,4%,0
CN(C)c1ccc(C=Nc2ccccc2C(N)=O)cc1,-13%[46.1 µM],-11%,25µM*,1
CCOc1ccccc1CNC(=O)c1cn(C)c(=O)c2c1c1ccccc1n2C,-24%,8%,11µM*,1
COCCSc1nnc(NC(=O)CS(=O)(=O)c2ccccc2)s1,nt,0%,nt,0
Cc1ccc(Cl)cc1-n1ncc2c(NC3CCCCCC3)ncnc21,nt,nt,-4%,nt
CC(=O)c1cccc(NC(=O)c2ccc(NC(=O)CC3SC(N4CCCCC4)=NC3=O)cc2)c1 (stereo not drawn),nt,1%,22µM*,-4
CCOC(=O)c1ccc(Nc2nc(N)c3cc(OC)c(OC)cc3n2)cc1,nt,nt,32µM*!,0

# From PubChem BioAssay
